From ChEMBL document CHEMBL3988442, “University of Dundee, Small-Polar-MMV Screening Library” (2021) come the findings set out here.

For some of these results: Entries with a potency or affinity are not part of this list.

Holding throughout (set-up): scale not given: direction of the effect not stated beside the values
Test [1] has as its target Protein translocase subunit SecA (Escherichia coli (strain K12)) (UniProt P10408). The test can be described thus: Assay to Identify E. coli SecA ATPase Inhibitors. It counts as functional. The conditions noted are these: 30 µM.
Test [2] addresses T1, Ubiquitin-activating enzyme e1, putative (Leishmania donovani (strain BPK282A1)) (UniProt E9BSI1).
T1 sequence (whole entry): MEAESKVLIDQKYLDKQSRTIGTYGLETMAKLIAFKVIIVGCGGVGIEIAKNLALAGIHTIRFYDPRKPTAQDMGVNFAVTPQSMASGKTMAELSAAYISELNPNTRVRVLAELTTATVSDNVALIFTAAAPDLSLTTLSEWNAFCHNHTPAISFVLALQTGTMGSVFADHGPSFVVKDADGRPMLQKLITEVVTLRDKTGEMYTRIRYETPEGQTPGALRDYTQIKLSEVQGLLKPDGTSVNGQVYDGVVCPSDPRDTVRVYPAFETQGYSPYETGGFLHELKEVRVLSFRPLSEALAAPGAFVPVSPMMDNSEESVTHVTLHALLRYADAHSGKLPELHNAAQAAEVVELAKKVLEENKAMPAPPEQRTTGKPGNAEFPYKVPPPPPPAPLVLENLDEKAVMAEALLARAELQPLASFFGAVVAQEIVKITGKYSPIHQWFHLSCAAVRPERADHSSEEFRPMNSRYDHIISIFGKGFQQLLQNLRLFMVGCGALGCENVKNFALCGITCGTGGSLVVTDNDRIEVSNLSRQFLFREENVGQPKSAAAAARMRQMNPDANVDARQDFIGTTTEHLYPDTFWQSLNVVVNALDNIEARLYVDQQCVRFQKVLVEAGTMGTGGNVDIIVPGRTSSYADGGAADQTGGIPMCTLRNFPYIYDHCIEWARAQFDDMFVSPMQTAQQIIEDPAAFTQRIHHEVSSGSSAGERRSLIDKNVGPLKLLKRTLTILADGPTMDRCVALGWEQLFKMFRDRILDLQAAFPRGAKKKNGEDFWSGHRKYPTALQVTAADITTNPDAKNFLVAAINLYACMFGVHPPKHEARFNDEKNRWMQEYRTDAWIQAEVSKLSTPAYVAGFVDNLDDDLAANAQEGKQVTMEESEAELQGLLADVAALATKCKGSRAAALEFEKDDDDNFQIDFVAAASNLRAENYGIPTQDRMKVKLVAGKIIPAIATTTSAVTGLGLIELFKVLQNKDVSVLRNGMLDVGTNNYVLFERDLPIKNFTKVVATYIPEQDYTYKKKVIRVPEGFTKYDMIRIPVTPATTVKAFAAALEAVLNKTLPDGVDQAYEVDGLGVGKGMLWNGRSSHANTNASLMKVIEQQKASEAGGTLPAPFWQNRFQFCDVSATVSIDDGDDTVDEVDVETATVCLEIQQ
The test can be described thus: Leishmania donovani Ubiquitin Activating Enzyme (LdE1). It counts as functional. The conditions noted are these: 30 µM.

Test [3] concerns the target AMP-activated protein kinase, AMPK (Homo sapiens) (UniProt P54646+O43741+P54619+Q9UGJ0+Q9Y478+Q13131+Q9UGI9). Kind of test: AMP-dependent Kinase enzyme assay. An in vitro enzyme assay that detects ADP turnover that is directly proportional to AMPK activity. This uses naive AMPK that is activated during the assay with MK-8722. The format is functional. The settings on record: 30 µM.

Test [4] concerns the target Sialic acid-binding Ig-like lectin 9 (Homo sapiens) (UniProt Q9Y336). Kind of test: Hs-Siglec9 ALPHAscreen SOP 20170721. The conditions noted are these: 10 µM.
Test [5] concerns Trypanosoma cruzi. Kind of test: Trypanosoma cruzi phosphomannomutase and mannose-1-phosphate guanylyltransferase assay. The settings on record: 10 µM. It counts as functional.
Test [6] addresses T2, Arginase-2, mitochondrial (Homo sapiens) (UniProt P78540).
T2 sequence (whole entry): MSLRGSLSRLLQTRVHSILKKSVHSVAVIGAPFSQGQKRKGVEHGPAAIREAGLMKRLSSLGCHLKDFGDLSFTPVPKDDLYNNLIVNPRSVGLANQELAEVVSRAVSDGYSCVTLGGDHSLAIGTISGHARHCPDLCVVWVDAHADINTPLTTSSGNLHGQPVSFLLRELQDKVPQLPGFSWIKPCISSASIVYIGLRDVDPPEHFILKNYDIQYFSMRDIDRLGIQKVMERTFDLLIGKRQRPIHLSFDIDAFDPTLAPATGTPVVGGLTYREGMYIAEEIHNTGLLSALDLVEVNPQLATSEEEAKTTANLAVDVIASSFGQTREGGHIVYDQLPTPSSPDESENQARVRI
The test can be described thus: in vitro enzyme assay to detect the production of urea directly proportional to the activity of Arginase II. Further: in the data most compounds retested in dose-response had high values. It counts as functional. The settings on record: 33.3 µM.

Test [7] concerns the target T3, Proteasome subunit beta (Trypanosoma cruzi) (UniProt O96673).
T3 sequence (whole entry): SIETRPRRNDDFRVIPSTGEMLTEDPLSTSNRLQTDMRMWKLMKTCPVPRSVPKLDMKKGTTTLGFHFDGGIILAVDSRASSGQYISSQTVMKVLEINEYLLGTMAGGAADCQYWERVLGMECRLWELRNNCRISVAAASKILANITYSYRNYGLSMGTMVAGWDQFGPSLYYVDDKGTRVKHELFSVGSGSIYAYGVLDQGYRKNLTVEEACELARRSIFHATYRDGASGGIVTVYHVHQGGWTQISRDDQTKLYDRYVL
The test can be described thus: Trypanosoma cruzi proteasome chymotrypsin-like activity (TcProtChymo) assay. Further: in the data most compounds retested in dose-response had high values. The settings on record: 9.37 µM. The format is functional.

The species entered for test [8] is Homo sapiens. Kind of test: To identify inhibition of the IFN signalling (Jak-Stat) pathway via expression of an eGFP reporter gene under the control of an IFN-stimulated response element (ISRE) containing MxA promoter. The format is functional. The settings on record: 30 µM.
The target of test [9] is T4, Tyrosyl-tRNA synthetase, putative (Trypanosoma cruzi (strain CL Brener)) (UniProt Q4DSP6).
T4 sequence (whole entry): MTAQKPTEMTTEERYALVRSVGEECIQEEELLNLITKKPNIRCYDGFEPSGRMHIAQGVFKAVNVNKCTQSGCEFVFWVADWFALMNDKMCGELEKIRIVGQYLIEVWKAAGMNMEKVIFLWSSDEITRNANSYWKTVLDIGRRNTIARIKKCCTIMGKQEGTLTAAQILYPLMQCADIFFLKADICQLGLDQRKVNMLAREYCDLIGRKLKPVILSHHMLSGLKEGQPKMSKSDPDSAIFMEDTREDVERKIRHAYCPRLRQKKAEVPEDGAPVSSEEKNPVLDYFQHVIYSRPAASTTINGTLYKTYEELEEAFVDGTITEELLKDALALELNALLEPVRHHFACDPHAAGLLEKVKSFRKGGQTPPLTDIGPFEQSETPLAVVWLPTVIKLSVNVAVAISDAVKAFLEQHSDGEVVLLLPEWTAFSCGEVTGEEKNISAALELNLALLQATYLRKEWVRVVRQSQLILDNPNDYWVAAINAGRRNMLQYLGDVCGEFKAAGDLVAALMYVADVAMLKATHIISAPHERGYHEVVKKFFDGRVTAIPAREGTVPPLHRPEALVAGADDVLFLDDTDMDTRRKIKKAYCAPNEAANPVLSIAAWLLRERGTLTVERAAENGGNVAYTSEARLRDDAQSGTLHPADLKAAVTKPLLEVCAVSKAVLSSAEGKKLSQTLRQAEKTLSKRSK
The test can be described thus: Trypanosoma cruzi tyrosyl tRNA synthetase (TcYRS) _High Tyrosine SOP. Further: in the data most compounds retested in dose-response had high values. The settings on record: 30 µM. It counts as functional.

The target of test [10] is T4, Tyrosyl-tRNA synthetase, putative (Trypanosoma cruzi (strain CL Brener)). The test can be described thus: Trypanosoma cruzi tyrosyl tRNA synthetase (TcYRS) SOP. The format is functional. The settings on record: 30 µM.
The target of test [11] is Chromo domain-containing protein 1 (Saccharomyces cerevisiae (strain ATCC 204508 / S288c) (Baker's yeast)) (UniProt P32657). The test can be described thus: ScCHD-1 Enzyme Inhibition Assay. Further: in the data most compounds retested in dose-response had high values. It counts as functional. The conditions noted are these: 30 µM.
Chromo domain-containing protein 1 (Saccharomyces cerevisiae (strain ATCC 204508 / S288c) (Baker's yeast)), sequence (P32657 whole entry, the tested form may be a part): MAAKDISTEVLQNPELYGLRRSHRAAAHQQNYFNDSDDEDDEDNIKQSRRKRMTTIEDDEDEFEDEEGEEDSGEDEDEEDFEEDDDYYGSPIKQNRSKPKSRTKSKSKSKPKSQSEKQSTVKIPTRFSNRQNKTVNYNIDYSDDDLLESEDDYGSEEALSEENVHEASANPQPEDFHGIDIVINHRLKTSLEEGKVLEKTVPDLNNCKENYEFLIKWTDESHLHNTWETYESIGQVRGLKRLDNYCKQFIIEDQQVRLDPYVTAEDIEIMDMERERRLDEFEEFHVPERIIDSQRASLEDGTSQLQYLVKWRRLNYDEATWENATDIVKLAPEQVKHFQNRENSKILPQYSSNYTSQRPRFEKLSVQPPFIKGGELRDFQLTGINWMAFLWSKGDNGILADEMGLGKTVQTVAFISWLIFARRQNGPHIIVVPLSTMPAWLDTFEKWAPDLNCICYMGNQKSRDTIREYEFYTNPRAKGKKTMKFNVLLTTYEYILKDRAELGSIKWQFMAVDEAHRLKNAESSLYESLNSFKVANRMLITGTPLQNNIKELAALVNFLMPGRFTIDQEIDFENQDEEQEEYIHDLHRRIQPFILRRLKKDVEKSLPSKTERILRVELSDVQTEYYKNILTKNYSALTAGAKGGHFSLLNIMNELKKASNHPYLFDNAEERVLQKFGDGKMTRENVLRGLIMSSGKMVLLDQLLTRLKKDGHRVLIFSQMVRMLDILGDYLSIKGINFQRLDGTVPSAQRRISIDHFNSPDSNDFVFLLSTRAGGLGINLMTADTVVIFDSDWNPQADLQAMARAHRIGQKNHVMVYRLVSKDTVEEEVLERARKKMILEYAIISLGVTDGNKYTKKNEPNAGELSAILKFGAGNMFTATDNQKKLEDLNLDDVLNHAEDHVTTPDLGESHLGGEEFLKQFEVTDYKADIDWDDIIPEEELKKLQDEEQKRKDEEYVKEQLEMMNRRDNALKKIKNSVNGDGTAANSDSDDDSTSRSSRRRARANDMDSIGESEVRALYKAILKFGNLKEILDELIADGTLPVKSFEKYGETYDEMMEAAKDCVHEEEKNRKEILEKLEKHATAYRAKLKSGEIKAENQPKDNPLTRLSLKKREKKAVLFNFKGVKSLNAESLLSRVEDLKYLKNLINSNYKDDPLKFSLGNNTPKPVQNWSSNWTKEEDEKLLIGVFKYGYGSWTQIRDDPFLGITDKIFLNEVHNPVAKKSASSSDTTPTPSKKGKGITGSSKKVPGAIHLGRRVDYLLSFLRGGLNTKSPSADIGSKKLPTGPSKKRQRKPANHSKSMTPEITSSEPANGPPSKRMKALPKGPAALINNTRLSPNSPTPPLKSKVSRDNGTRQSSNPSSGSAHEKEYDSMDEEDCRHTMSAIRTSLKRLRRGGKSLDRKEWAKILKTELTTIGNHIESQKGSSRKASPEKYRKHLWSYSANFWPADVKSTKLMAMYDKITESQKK

Protein translocase subunit SecA (Escherichia coli (strain K12)), sequence (P10408 whole entry): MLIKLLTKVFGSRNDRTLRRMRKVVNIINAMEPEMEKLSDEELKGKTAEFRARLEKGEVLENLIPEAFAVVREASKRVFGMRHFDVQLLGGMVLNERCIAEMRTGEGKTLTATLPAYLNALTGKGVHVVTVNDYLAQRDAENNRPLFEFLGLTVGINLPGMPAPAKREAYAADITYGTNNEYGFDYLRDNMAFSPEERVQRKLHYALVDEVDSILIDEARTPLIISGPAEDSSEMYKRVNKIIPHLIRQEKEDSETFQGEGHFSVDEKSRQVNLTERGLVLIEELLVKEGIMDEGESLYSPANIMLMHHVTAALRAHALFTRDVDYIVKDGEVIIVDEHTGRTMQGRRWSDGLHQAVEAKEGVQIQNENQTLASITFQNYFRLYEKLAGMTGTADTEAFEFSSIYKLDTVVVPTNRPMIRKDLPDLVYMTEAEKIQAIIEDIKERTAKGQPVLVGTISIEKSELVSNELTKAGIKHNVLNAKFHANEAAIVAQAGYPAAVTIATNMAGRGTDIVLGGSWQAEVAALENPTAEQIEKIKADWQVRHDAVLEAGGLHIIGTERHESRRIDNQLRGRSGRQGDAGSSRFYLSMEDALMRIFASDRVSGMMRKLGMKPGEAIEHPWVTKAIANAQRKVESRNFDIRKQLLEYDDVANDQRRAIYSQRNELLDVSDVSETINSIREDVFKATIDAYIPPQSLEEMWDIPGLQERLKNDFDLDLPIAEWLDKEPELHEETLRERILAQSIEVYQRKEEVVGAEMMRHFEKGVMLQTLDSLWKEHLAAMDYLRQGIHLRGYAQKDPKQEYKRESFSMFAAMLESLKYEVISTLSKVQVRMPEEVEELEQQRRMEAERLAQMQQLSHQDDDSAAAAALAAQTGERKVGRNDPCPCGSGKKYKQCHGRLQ
Sialic acid-binding Ig-like lectin 9 (Homo sapiens), sequence (Q9Y336 whole entry): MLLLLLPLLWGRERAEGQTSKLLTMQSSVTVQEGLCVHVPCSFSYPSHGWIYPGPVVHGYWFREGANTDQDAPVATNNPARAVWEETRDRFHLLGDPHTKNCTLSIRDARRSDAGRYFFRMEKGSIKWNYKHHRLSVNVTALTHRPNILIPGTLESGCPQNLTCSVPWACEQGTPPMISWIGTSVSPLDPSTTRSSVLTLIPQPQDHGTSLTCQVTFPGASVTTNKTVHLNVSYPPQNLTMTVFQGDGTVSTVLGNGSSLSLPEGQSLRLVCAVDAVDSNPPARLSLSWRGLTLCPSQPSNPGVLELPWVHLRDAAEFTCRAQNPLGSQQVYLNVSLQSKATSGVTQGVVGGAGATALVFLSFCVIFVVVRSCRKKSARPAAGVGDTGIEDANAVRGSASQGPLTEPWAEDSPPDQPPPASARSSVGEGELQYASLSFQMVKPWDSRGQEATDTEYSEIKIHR

On to `CCc1nc(CN2CCCN(C(=O)C(C)COC)CC2)cs1` (stereo not drawn), for which the Percent Effect was -1.87% in test [1]; 26% in test [2]; -9.16% in [3]; 1.76% in test [4]; 3% in test [5]; 3.92% in test [6]. The Percent Effect in test [7] was 17.2%; in [8], 10.8%; in test [9], 9.71%; in test [10] it was 21.9%; in test [11] it was -10.9%.

As for `COCC1c2c(cnn2C)CCN1Cc1ccoc1` (stereo not drawn), the Percent Effect was -4.26% in test [1]; -2.7% in test [2]; 3.57% in test [3]; 2.05% in test [4]; -1.95% in test [5]; -1.67% in test [6]. In addition, the Percent Effect is 0.0845% in test [7]; -9.84% in [8]; 0.99% in test [9]; 3.66% in test [10]; 2.42% in test [11].

On to `Cc1cc(NC(=O)CN2CCn3c(nnc3C(C)C)C2)no1`, for which the Percent Effect in [1] was -2.36%; in [2], 7.79%; in [3], 2.84%; in test [4] it was -23.1%; in [5] it was 2.25%; in test [6], -5.26%. Also, the Percent Effect was 16.6% in [7]; 25.4% in [8]; 5.71% in test [9]; 25.9% in [10]; -21.2% in test [11].

As to `O=C(NCC1CC1)[C@H]1C[C@H]2OCC[C@H]2N(CCc2ccccc2)C1`, the Percent Effect in test [1] is -3.05%; in [2] it was 2.7%; in [3], 0.431%; in test [4] it was -3.87%; in [5] it was -5.96%; in test [6], -1.59%. For the same molecule, the Percent Effect is 16.4% in test [7]; 0.915% in test [8]; 2.16% in test [9]; 5.13% in [10]; -1.91% in test [11].

`O=C(Cc1ccsc1)N1CCn2cc(CN3CCCC3)nc2C1`: the Percent Effect is -1.1% in [1]; 8.22% in test [2]; -4.43% in [3]; 11.5% in [4]; 8.33% in test [5]; -9.98% in test [6]. The Percent Effect in test [7] was 20.1%; in test [8] it was -16%; in [9], 14.6%; in test [10] it was 23.5%; in test [11], -4.19%.

Turning to `COCC1c2c(cnn2C)CCN1Cc1ccc(F)cc1` (stereo not drawn), the Percent Effect in test [1] was -4.38%; in test [2] it was -2.7%; in [3], 1.18%; in test [4] it was -3.56%; in [5], -2.93%; in test [6], 1.25%. The Percent Effect was 5.66% in test [7]; -1.22% in [8]; 5.94% in test [9]; 8.54% in [10]; 2.82% in test [11].

With `CN(CC1CCCCO1)C(=O)c1ccnc(OC2CCC2)c1` (stereo not drawn), the Percent Effect was 3.17% in test [1]; 0% in [2]; -6.16% in test [3]; 1.71% in test [4]; 6.18% in test [5]; 10.9% in [6]. In addition, the Percent Effect in test [7] was 8.62%; in [8], 29.6%; in test [9] it was -1.59%; in test [10] it was 0%; in [11], -2.67%.

`Cc1nc(CN2C[C@@H]3CN(C(=O)c4cnccn4)C[C@@H]3C2)cs1`: the Percent Effect in [1] is -1.57%; in test [2] it was 5.48%; in test [3] it was 0.106%; in [4], 5.75%; in test [5], -1.79%; in [6], -2.79%. Also, the Percent Effect in test [7] was 7.45%; in test [8] it was 7.67%; in test [9], 5.21%; in test [10], 16.1%; in test [11], -3.57%.
